PHOSPHO1 block: PubChem AID 1565; Phosphoethanolamine/phosphocholine phosphatase (Homo sapiens), Q8TCT1; recombinant PHOSPHO1, absorbance phosphatase assay; inhibition, % at 13.3 µM; actives 1.1% (n = 290,000); in the data active = inhibition above about 60%
Target sequence (Q8TCT1 whole entry, looked up): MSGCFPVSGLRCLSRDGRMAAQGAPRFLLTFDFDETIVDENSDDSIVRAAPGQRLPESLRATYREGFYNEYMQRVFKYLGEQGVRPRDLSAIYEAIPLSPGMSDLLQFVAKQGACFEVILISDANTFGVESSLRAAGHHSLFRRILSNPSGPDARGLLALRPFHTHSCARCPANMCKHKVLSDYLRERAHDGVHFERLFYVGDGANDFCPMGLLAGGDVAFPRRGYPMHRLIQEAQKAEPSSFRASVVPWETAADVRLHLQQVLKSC
PABP polyA inh: PABP poly(A) RNA binding inhibitors, primary screen, biochemical, fluorescence polarization, uHTS. Polyadenylate-binding protein 1 (Homo sapiens), P11940. AID 2014, 2009. inhibition, % at 35 µM. actives 1% (n = 290,000);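 also: calls also rest on retests at 20 µM and on dose response follow-up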
MLLE-PAM2 inh: inhibitors of PABP1 MLLE–PAM2 peptide binding, primary screen, biochemical, fluorescence polarization, FITC-PAM2, GST-MLLE; Polyadenylate-binding protein 1 (Homo sapiens), P11940; inhibition, % at 20 µM; actives 0.36% (n = 360,000); AID 588489, 2011; in the data active = inhibition above about 35%, passing the limit was not always enough;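 also: plate controls were DMSO wells with GST-MLLE for no effect and wells lacking GST-MLLE protein for full effect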
eIF4H inh: human eIF4H binding inhibitors, primary screen, translation initiation inhibitor project, biochemical, uHTS, fluorescence polarization; AID 2012, 2009; Eukaryotic translation initiation factor 4H (Homo sapiens), Q15056; eIF4H fluorescence polarization binding assay; inhibition, % at 35 µM; actives 0.94% (n = 290,000);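 also: calls also rest on retests at 20 µM and on dose response follow-up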
CRFR2-BP antag: antagonists of CRF-BP/CRF-R2 complex, primary screen, cell-based, HEK293, calcium dye fluorescence, uHTS | CRF-induced calcium fluorescence | inhibition, % at 11.8 µM | actives 0.59% (n = 350,000) | AID 588475, 2011;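 active = inhibition of the ligand-induced calcium signal above about 50% at the single tested concentration, limit read from the data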
An asterisk follows results filed as active. An excerpt weighted towards active compounds, which were near 2.6% of everything screened. Unless noted, no rule for the calls is given here.

What do the screens show for `CCOC(=O)[C@@H]1[C@H]2COc3ccccc3[C@H]2N2C(=O)N(c3cccc(Cl)c3)C(=O)[C@]12C`?
MLLE-PAM2 inh: 0; CRFR2-BP antag: -6

Results for C[C@H](CO)N1C[C@H](C)[C@@H](CN(C)Cc2cccc(C(F)(F)F)c2)OCc2cnnn2CCCC1=O ?
MLLE-PAM2 inh: -4; CRFR2-BP antag: -9

Results for Cc1ccc(N2NC(=O)/C(=C/c3ccc(-c4ccc(Cl)c(C(=O)O)c4)o3)C2=O)cc1 ?
PHOSPHO1 block: 37; PABP polyA inh: 31; MLLE-PAM2 inh: 1; eIF4H inh: 46; CRFR2-BP antag: 3

Results for Cc1ccc(NC(=O)CCc2nnc3ccc(N4CCC5(CC4)OCCO5)nn23)nc1 ?
PHOSPHO1 block: 53; MLLE-PAM2 inh: -2; CRFR2-BP antag: -13

What do the screens show for `CN(CC(=O)Nc1ccccc1Cl)C(=O)C1CSC2(C)CCC(=O)N12` (stereo not drawn)?
MLLE-PAM2 inh: -4; CRFR2-BP antag: 5

Results for O=C(CN1C(=O)/C(=C2\SC(=S)N(CCS(=O)(=O)O)C2=O)c2ccccc21)Nc1cccc(Br)c1 ?
PHOSPHO1 block: -115; PABP polyA inh: 53*; MLLE-PAM2 inh: 15; eIF4H inh: 93*; CRFR2-BP antag: -1

How did N#Cc1c(N2CCN(c3ccc(F)cc3)CC2)nc(N)c2c(N)nc3c(c12)CC(=O)N3C1CC1 do in these assays?
PHOSPHO1 block: 17; PABP polyA inh: 8.0*; MLLE-PAM2 inh: -29; eIF4H inh: inconclusive; CRFR2-BP antag: -9

What do the screens show for `O=S(=O)(Nc1nc2ccccc2nc1NCCO)c1cccc(Cl)c1`?
PHOSPHO1 block: -16; PABP polyA inh: 19; MLLE-PAM2 inh: -3; eIF4H inh: 3; CRFR2-BP antag: 27

How did Cc1ccccc1NC(=O)CN(C)S(=O)(=O)c1ccc(-c2ccc(=O)[nH]n2)s1 do in these assays?
PHOSPHO1 block: 49; PABP polyA inh: 10; MLLE-PAM2 inh: 1; eIF4H inh: 4; CRFR2-BP antag: -7

What do the screens show for `CCn1c(-c2ccccc2Cl)nn(CC(=O)Nc2ccccc2C)c1=S`?
PHOSPHO1 block: 100*; PABP polyA inh: 37; MLLE-PAM2 inh: -81; eIF4H inh: 0; CRFR2-BP antag: 2

What do the screens show for `O=C(CCc1ccc(S(=O)(=O)N2CCOCC2)cc1)N/N=C/c1ccc(O)c(O)c1O`?
PHOSPHO1 block: -9; PABP polyA inh: active; MLLE-PAM2 inh: 33; eIF4H inh: 96*; CRFR2-BP antag: -5

How did CCCCN(C(=O)CSCC(=O)Nc1ccc(OC)cc1)c1c(N)n(CC(C)C)c(=O)[nH]c1=O do in these assays?
MLLE-PAM2 inh: 11; CRFR2-BP antag: 0

What do the screens show for `CCCc1cc(=O)[nH]c(SCC(=O)Nc2ccc(OC(F)F)cc2)n1`?
PHOSPHO1 block: -16; PABP polyA inh: 8; MLLE-PAM2 inh: -7; eIF4H inh: -2; CRFR2-BP antag: 66*

Results for CCC(C)(C)NC(=O)C1CCCN(S(=O)(=O)c2ccc3c(c2)CC(C)N3C(=O)C2CC2)C1 (stereo not drawn) ?
PHOSPHO1 block: 63*; PABP polyA inh: 3; MLLE-PAM2 inh: -13; eIF4H inh: -2; CRFR2-BP antag: -14

What do the screens show for `CC1CCCCC1NC(=O)CCCCCn1c(=S)[nH]c2ccccc2c1=O` (stereo not drawn)?
PHOSPHO1 block: 63*; PABP polyA inh: -2; MLLE-PAM2 inh: -107; eIF4H inh: 10; CRFR2-BP antag: -2

Results for CCCC1NC(=O)c2cccnc2-n2c1nc1ccc(Br)cc1c2=O (stereo not drawn) ?
MLLE-PAM2 inh: -3; CRFR2-BP antag: 8

Results for COc1ccccc1OCCn1cc(/C=N/NC(=O)c2ccncc2)c2ccccc21 ?
PHOSPHO1 block: 60*; PABP polyA inh: 4; MLLE-PAM2 inh: -2; eIF4H inh: -6; CRFR2-BP antag: -3

How did N#CCSc1ccccc1NC(=O)COC(=O)C1CCN(C(=O)c2ccc(Cl)cc2)CC1 do in these assays?
MLLE-PAM2 inh: 14; CRFR2-BP antag: -6

Results for O=[N+]([O-])c1ccc(Sc2cccc3cccnc23)c([N+](=O)[O-])c1 ?
PHOSPHO1 block: 87*; PABP polyA inh: -3; MLLE-PAM2 inh: 26; eIF4H inh: 3; CRFR2-BP antag: -11

What do the screens show for `CCOC1=C2CN(S(=O)(=O)c3ccc(C)cc3)[C@H](c3ccccc3)C[C@@H]2N(S(C)(=O)=O)[C@H](c2ccccc2)C1`?
MLLE-PAM2 inh: -19

How did CCN(CC(O)CON=C1c2ccccc2-c2ccccc21)S(=O)(=O)c1ccc(Cl)cc1 (stereo not drawn) do in these assays?
PHOSPHO1 block: -12; PABP polyA inh: -2; MLLE-PAM2 inh: 1; eIF4H inh: -10; CRFR2-BP antag: -39

How did O=C(c1ccc(Br)cc1)N1CCN(c2ncccn2)CC1 do in these assays?
MLLE-PAM2 inh: 2; CRFR2-BP antag: 94*

What do the screens show for `Cc1nnsc1-c1onc(C)c1C(=O)Nc1cc(Cl)cc(Cl)c1`?
PHOSPHO1 block: 32; PABP polyA inh: 0; MLLE-PAM2 inh: 14; eIF4H inh: -3; CRFR2-BP antag: -2

How did O=C1c2ccccc2C(=O)N1c1cccc2cccnc12 do in these assays?
PHOSPHO1 block: -7; PABP polyA inh: -7; MLLE-PAM2 inh: 11; eIF4H inh: 64*; CRFR2-BP antag: 16

How did NS(=O)(=O)c1ccc(CCNC(=O)C(=O)c2cn(CC(=O)N3CCCC3)c3ccccc23)cc1 do in these assays?
PHOSPHO1 block: 38; PABP polyA inh: 6; MLLE-PAM2 inh: 5; eIF4H inh: -4; CRFR2-BP antag: -2

What do the screens show for `C[C@H](NC(N)=O)C(=O)Nc1ccc(N2CCOCC2)c(S(=O)(=O)Nc2ccc(Cl)cc2)c1`?
MLLE-PAM2 inh: 38; CRFR2-BP antag: 1

Results for O=C(c1ccccc1)N(CCO)Cc1cc2cc3c(cc2[nH]c1=O)OCCO3 ?
PHOSPHO1 block: 2; PABP polyA inh: inconclusive; MLLE-PAM2 inh: 57*; eIF4H inh: -7; CRFR2-BP antag: -16

What do the screens show for `Cc1cc(C)n2cc(CSc3nnc(-c4ccccc4)o3)nc2n1`?
PHOSPHO1 block: 78*; PABP polyA inh: 13; MLLE-PAM2 inh: -37; eIF4H inh: 22; CRFR2-BP antag: 3

What do the screens show for `COc1ccc2c(c1)c1nc3ccccc3nc1n2CC(=O)OC(C)C`?
PHOSPHO1 block: -3; PABP polyA inh: 121*; MLLE-PAM2 inh: 70; eIF4H inh: 127; CRFR2-BP antag: -6

Results for C/C(O)=c1/c(=O)nc2cccc3c2=c1c1ccccc1c3=O ?
PHOSPHO1 block: 40; PABP polyA inh: inconclusive; MLLE-PAM2 inh: 47*; eIF4H inh: inconclusive; CRFR2-BP antag: -12

What do the screens show for `Cc1ccc(-c2nnn(CCC(=O)N3CCCCC3C)n2)cc1` (stereo not drawn)?
PHOSPHO1 block: 2; PABP polyA inh: -7; MLLE-PAM2 inh: 1; eIF4H inh: -8; CRFR2-BP antag: -22

Results for CCOc1ccccc1NC(=O)C1CCCCN1S(=O)(=O)c1ccccc1 (stereo not drawn) ?
MLLE-PAM2 inh: 5; CRFR2-BP antag: 1

What do the screens show for `COC(=O)C1C2C=CC3(CN(C(C)c4ccc(OC)cc4)C(=O)C13)O2` (stereo not drawn)?
PHOSPHO1 block: 41; PABP polyA inh: 54*; MLLE-PAM2 inh: -2; eIF4H inh: active; CRFR2-BP antag: -6
